Results as given in PubChem BioAssay (NCATS).
Results filed as inconclusive are left out. The source made the active and inactive calls. Unless noted, calls come from the whole dose curve; as a rule, active = well fitted curve in the direction sought with a large enough effect; inconclusive = small, poorly fitted or top-dose-only effect, or another doubt; inactive = no such curve, though single readings can be large; an effect the other way counts as inactive or inconclusive.

Legend:
[1] = target: Atrial natriuretic peptide receptor 1 (Homo sapiens) (UniProt P16066); experiment: Natriuretic polypeptide receptor (hNpr1) antagonism - Pilot screen (AID 1347049; calls by dose curve;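 note: agonist-evoked cGMP luminescence read 20 min after hNppA addition; series mostly up to about 58 µM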)
Outline: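 cGMP-sensor HEK293/hNpr1 cells, 1500/well, plated overnight at 37C. 2% GloSensor reagent, 2 h RT. Compound (23 nL pin transfer) 30 min RT, baseline luminescence pre-read. 0.1 nM hNppA, 20 min RT, post-read.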

[2] = target: Atrial natriuretic peptide receptor 2 (Homo sapiens) (UniProt P20594); experiment: Natriuretic polypeptide receptor (hNpr2) antagonism - Pilot subtype selectivity assay (AID 1347050; calls by dose curve; note: potency is the fitted concentration of half-maximal effect)
Outline: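 Luminescence from a genetically encoded cGMP luciferase biosensor in hNpr2-expressing HEK293 cells is read before and 20 min after adding 1 nM hNppC. Test compounds, in interplate 1:5 titrations, are added 30-50 min ahead of the agonist.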

[3] = NS1 protein of Zika virus - qHTS assay to identify small molecule inhibitors in human HEK 293 cells (AID 1347053); note: series mostly up to about 46 µM; nearly all actives have a fitted effect of over 55% in size
Outline: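 In this cell-based screen, HEK 293 cultures received compound for one hour before Zika MR766 at MOI = 0.5. NS1 was quantified 24 hours later by TR-FRET, normalized to virus-free wells and infected wells.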

[4] = target: T1, Tyrosine-protein phosphatase non-receptor type substrate 1 (Homo sapiens) + Leukocyte surface antigen CD47 (Homo sapiens) (UniProt P78324+Q08722); experiment: CD47-SIRPalpha protein protein interaction - LANCE assay qHTS validation (AID 1347057; active = well fitted curve in the direction sought with a large enough effect in the signal ratio, with a control signal flat, not every such curve was filed as active; the % refers to the signal ratio; note: series mostly up to about 38 µM)
Outline: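 Inhibition of soluble CD47/SIRPalpha ectodomain association by titrated compounds, measured as 665/615 nm time-resolved FRET ratio after sequential 30 min room-temperature incubations.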

[5] = target: T1, Tyrosine-protein phosphatase non-receptor type substrate 1 (Homo sapiens) + Leukocyte surface antigen CD47 (Homo sapiens); experiment: CD47-SIRPalpha protein protein interaction - Alpha assay qHTS validation (AID 1347059);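 note: bead proximity luminescence from CD47 binding SIRPalpha after compound preincubation with SIRPalpha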
Outline: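 SIRPalpha-biotin 25 nM + cpd, 30 min RT, dark; add CD47-His 12.5 nM, 30 min; add Ni-NTA/SAV beads 10 ug/mL, 30 min; AlphaScreen. Buffer PBS pH 7.4 + 0.05% IGEPAL CA-630. Non-biotinylated SIRPalpha as control inhibitor.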

[6] = target: Parathyroid hormone/parathyroid hormone-related peptide receptor (Homo sapiens) (UniProt Q03431); experiment: qHTS for PTHR1 Agonists: Optimization Screen against the NCGC LOPAC library (AID 1347079);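 note: GloSensor cAMP luminescence in HEK-293 GP2 cells expressing human PTHR1 with IBMX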
Outline: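 HEK-293 GP2 cells, PTHR1 + GloSensor cAMP; 3000 cells/well, o/n. Luciferin + IBMX 0.5mM each (stock), 1 hr 37C. Cpd titration, 1 hr 37C. Lum after 15 min RT. Ctrl M-PTH(1-15) top 10uM.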

[7] = target: T1, Tyrosine-protein phosphatase non-receptor type substrate 1 (Homo sapiens) + Leukocyte surface antigen CD47 (Homo sapiens); experiment: CD47-SIRPalpha protein protein interaction - HTRF assay qHTS validation (AID 1347058; active = well fitted curve in the direction sought with a large enough effect in the signal ratio, not every such curve was filed as active; the % refers to the signal ratio; note: series mostly up to about 38 µM)
Outline: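 Soluble extracellular domains (6His-CD47, Avi-tag-biotinylated SIRPalpha) in PBS pH 7.4 with 0.05% IGEPAL CA-630. Compounds were preincubated 30 min at RT with CD47 and anti-His-Eu, then SIRPalpha and SAV-XL665 were added. TR-FRET 665/615 ratio.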

[8] = qHTS of pediatric cancer cell lines to identify multiple opportunities for drug repurposing: Primary screen for TC32 cells (AID 1347089); note: nearly all actives have a fitted effect of over 60% in size; note: potency is the fitted concentration of half-maximal effect
Outline: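 A viability screen of TC32 cells was run over 48 h, with primary MIPE doses spanning 0.78 nM–46 µM and NPC doses 0.59 nM–46 µM. ATP luminescence (CellTiter-Glo) served as the read-out.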

[9] = qHTS of pediatric cancer cell lines to identify multiple opportunities for drug repurposing: Primary screen for DAOY cells (AID 1347090); note: nearly all actives have a fitted effect of over 55% in size; note: potency is the fitted concentration of half-maximal effect
Outline: (§1)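 Viability measured as metabolically active cells via CellTiter-Glo luminescence following 48 hours of compound exposure, 11-point dilutions in confirmatory testing. 500-1,000 cells/well plated 5 hours before dosing; controls were DMSO and 2.3 µM bortezomib.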

[10] = qHTS of pediatric cancer cell lines to identify multiple opportunities for drug repurposing: Primary screen for SJ-GBM2 cells (AID 1347091); note: potency is the fitted concentration of half-maximal effect
Outline: as §1

[11] = qHTS of pediatric cancer cell lines to identify multiple opportunities for drug repurposing: Primary screen for A673 cells (AID 1347092); note: potency is the fitted concentration of half-maximal effect; nearly all actives have a fitted effect of over 45% in size
Outline: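 Titration-based qHTS on A673 cells: MIPE compounds spanned 11 points (0.78 nM to 46 µM final), NPC compounds 8 points (0.59 nM to 46 µM final). Viability after 48 h was measured by ATP luminescence.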

[12] = qHTS of pediatric cancer cell lines to identify multiple opportunities for drug repurposing: Primary screen for SK-N-MC cells (AID 1347093); note: potency is the fitted concentration of half-maximal effect
Outline: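 Metabolically active cells were quantified by ATP-dependent luminescence (CellTiter-Glo, 15 min at room temperature) following 48 h treatment. Cells had been plated at 500-1,000 per well and settled for 5 h beforehand.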

[13] = qHTS of pediatric cancer cell lines to identify multiple opportunities for drug repurposing: Primary screen for BT-37 cells (AID 1347094); note: potency is the fitted concentration of half-maximal effect
Outline: (§2)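 Following a 5-hour attachment period, cells at 500-1,000/well received compounds and were cultured for 48 hours. CellTiter-Glo was added and luminescence read to estimate viable, metabolically active cells.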

[14] = qHTS of pediatric cancer cell lines to identify multiple opportunities for drug repurposing: Primary screen for NB-EBc1 cells (AID 1347095); note: potency is the fitted concentration of half-maximal effect
Outline: as §2

Measured: Potency

Parathyroid hormone/parathyroid hormone-related peptide receptor (Homo sapiens), sequence (Q03431 whole entry, looked up): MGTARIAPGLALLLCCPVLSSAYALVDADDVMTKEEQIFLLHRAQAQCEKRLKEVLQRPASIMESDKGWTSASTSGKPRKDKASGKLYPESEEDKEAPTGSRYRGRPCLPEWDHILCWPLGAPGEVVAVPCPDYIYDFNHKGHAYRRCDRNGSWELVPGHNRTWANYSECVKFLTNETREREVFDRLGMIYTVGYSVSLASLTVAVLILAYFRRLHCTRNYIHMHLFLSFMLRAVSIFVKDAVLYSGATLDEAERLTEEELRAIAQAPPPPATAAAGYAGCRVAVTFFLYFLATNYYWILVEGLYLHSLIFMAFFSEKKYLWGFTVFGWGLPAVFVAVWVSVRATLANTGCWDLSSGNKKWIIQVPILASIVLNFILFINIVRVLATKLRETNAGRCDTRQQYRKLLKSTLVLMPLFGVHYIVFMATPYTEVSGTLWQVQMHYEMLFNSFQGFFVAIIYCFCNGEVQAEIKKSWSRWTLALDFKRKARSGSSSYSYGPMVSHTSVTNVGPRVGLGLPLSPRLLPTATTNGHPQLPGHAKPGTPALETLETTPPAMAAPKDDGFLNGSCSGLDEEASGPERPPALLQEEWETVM
Atrial natriuretic peptide receptor 1 (Homo sapiens), sequence (P16066 whole entry, looked up): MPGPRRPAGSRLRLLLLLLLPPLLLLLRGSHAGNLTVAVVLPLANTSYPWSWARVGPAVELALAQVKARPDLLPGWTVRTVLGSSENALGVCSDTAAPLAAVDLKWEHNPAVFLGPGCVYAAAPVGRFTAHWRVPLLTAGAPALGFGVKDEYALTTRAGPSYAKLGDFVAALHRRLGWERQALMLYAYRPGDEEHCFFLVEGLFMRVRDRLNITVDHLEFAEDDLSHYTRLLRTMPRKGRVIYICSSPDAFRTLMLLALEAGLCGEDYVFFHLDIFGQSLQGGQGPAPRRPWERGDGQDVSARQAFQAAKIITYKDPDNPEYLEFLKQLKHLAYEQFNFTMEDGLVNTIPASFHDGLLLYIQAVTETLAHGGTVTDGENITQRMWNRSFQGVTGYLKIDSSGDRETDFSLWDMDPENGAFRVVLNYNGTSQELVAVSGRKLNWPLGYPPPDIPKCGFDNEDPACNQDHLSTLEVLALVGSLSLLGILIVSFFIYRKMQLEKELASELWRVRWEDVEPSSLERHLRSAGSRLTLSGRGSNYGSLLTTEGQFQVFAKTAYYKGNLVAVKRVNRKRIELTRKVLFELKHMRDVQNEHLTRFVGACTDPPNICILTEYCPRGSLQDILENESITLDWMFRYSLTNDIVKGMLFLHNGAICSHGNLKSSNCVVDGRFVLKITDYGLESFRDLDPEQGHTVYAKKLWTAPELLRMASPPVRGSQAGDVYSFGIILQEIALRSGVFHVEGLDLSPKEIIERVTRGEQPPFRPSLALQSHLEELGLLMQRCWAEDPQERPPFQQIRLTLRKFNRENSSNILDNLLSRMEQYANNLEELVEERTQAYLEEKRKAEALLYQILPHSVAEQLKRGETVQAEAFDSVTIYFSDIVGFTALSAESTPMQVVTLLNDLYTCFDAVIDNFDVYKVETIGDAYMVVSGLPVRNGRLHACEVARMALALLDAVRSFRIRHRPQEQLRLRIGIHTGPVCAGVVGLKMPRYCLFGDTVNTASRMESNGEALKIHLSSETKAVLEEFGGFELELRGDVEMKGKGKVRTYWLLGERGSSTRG
T1 sequence (P78324 whole entry, looked up, the tested form may be a part): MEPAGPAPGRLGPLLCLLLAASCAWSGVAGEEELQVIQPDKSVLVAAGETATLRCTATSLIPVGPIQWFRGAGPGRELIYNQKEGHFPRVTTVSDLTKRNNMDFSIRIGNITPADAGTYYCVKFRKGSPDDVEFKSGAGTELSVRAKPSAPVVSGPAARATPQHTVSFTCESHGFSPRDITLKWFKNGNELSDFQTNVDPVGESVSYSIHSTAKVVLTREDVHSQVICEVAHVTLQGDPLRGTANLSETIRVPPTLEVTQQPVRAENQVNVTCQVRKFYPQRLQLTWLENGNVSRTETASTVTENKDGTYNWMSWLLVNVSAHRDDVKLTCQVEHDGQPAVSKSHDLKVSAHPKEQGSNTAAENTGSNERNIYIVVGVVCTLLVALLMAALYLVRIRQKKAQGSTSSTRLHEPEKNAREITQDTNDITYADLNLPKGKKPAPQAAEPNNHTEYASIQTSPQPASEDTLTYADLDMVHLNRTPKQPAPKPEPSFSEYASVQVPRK
T1 sequence (Q08722 whole entry, looked up, the tested form may be a part): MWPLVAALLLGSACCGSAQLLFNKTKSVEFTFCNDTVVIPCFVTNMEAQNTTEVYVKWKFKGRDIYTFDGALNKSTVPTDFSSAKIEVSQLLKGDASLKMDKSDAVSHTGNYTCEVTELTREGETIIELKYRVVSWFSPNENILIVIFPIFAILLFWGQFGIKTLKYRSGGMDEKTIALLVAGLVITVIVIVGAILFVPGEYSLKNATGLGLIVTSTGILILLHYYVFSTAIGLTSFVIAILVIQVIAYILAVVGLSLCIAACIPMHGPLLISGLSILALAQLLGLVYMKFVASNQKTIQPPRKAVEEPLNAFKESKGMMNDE
Atrial natriuretic peptide receptor 2 (Homo sapiens), sequence (P20594 whole entry, looked up): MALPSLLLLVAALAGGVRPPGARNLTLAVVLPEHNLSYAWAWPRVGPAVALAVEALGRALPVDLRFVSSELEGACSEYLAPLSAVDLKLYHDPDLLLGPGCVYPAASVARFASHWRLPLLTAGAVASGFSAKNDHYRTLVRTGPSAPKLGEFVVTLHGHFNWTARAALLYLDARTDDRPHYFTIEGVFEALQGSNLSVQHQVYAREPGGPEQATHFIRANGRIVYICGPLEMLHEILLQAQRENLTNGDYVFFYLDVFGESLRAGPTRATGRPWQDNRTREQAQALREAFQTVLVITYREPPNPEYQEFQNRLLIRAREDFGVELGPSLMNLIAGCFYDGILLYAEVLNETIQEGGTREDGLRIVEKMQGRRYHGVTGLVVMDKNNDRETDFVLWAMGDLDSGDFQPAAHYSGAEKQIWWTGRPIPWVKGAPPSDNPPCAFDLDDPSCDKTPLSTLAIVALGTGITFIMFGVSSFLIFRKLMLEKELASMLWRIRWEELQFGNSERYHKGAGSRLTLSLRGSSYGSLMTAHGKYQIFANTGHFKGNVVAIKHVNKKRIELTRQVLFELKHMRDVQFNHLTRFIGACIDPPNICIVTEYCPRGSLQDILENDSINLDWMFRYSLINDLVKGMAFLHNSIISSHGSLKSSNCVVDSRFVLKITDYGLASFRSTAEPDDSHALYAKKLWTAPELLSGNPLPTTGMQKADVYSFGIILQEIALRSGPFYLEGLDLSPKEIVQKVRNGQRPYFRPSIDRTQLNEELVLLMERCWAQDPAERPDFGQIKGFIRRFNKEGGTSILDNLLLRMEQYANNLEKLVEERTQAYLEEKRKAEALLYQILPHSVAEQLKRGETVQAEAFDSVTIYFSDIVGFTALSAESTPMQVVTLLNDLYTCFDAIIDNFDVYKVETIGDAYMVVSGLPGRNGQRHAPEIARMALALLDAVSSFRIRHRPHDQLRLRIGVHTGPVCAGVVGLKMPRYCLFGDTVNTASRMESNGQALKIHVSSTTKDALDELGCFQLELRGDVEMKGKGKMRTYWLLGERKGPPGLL

NC(N)=NC(=O)c1nc(Cl)c(N2CCCCCC2)nc1N
inactive: [1] | [2] | [3] | [4] | [5] | [6]

CC1CN(S(=O)(=O)c2cccc3cnccc23)CCN1 (stereo not drawn)
inactive: [1] | [2] | [3] | [4] | [7] | [5] | [6]

N[C@@H](CC(=O)O)C(=O)O
inactive: [1] | [2] | [3] | [6]

COc1cc(SC)ccc1C(=O)N1CCC(Cc2ccccc2)CC1
inactive: [1] | [2] | [3] | [4] | [7] | [5] | [6]

CC(C)NC[C@@H](O)c1ccc(O)c(O)c1
inactive: [1] | [2] | [3] | [4] | [5] | [6]

Cn1cc(C2=C(c3ccc(Cl)cc3Cl)C(=O)NC2=O)c2ccccc21
inactive: [1] | [2] | [3] | [4] | [7] | [6]

c1ccc(-c2ccccn2)nc1
inactive: [1] | [2] | [3] | [6]

CN(C)c1nc(N)c(C(=O)N=C(N)N)nc1Cl
inactive: [1] | [2] | [3] | [4] | [5] | [6]

C=C[C@@H]1CN2CC[C@@H]1C[C@H]2[C@H](O)c1ccnc2ccc(OC)cc12
inactive: [1] | [2] | [3] | [6]

O=C(Nc1ccccc1)c1cc([N+](=O)[O-])ccc1Cl
inactive: [1] | [2] | [3] | [4] | [5] | [6]

Cc1cc(NC(=O)Nc2ccc3c(ccn3C)c2)sn1
inactive: [1] | [2] | [3] | [4] | [7] | [6]

O=c1[nH]c2cc([N+](=O)[O-])c([N+](=O)[O-])cc2[nH]c1=O
inactive: [1] | [2] | [3] | [4] | [5] | [6]

Nc1nc(SCc2ccc([N+](=O)[O-])cc2)c2ncn([C@@H]3O[C@H](CO)[C@@H](O)[C@H]3O)c2n1
inactive: [1] | [2] | [3] | [4] | [5] | [6]

N.N.N.N.N.N.N.N.N.N.N.N.N.N.O.O.[Ru+4].[Ru+5].[Ru+5]
inactive: [1] | [2] | [3] | [6]

COc1cccc(C(=O)NCCN2CCN(c3ccc(Cl)cc3)CC2)c1
inactive: [1] | [2] | [3] | [4] | [7] | [5] | [6]

Cn1c(=O)c2[nH]c(-c3ccccc3)nc2n(C)c1=O
inactive: [1] | [2] | [3] | [6]

CC1(C)CCC=[N+]1[O-]
inactive: [1] | [2] | [3] | [4] | [7] | [5] | [6]

O=C(/C=C/c1ccc(O)c(O)c1)OCCc1ccccc1
inactive: [1] | [2] | [3] | [4] | [7] | [5] | [6]

Oc1ccccc1O
inactive: [1] | [2] | [3] | [6]

Cn1ncc(S(=O)(=O)Cc2ccccc2)c(Br)c1=O
active: [2] 11.7 µM
inactive: [1] | [3] | [4] | [5] | [6]

NCCCCCCCCCCN
inactive: [1] | [2] | [3] | [4] | [7] | [6]

COC1=C(OC)C(=O)c2ccccc2C1=O
inactive: [1] | [2] | [3] | [4] | [5] | [6]

C=C[C@H]1CN2CC[C@@H]1C[C@@H]2[C@@H](O)c1ccnc2ccc(OC)cc12
inactive: [1] | [2] | [3] | [6]

CC(C)(C=O)Cc1cc(C(C)(C)C)c(O)c(C(C)(C)C)c1
inactive: [1] | [2] | [3] | [4] | [7] | [5] | [6]

NCCCS(=O)(=O)O
inactive: [1] | [2] | [3] | [4] | [7] | [5] | [6]

Fc1ccc(C(OCCCc2cnc[nH]2)c2ccc(F)cc2)cc1
inactive: [1] | [2] | [3] | [4] | [7] | [6]

CNCC[C@H](Oc1ccc(C(F)(F)F)cc1)c1ccccc1
inactive: [3] | [6]

Fc1ccc2[nH]c(CN3CCN(c4ccccn4)CC3)cc2c1
inactive: [3] | [4] | [7] | [5]

CCOC(=O)C1=C(C)NC(C)=C(C(=O)OCC)C1c1c(F)c(F)c(F)c(F)c1F
inactive: [3] | [4] | [7] | [6]

COC(=O)C1=C(C)NC(C)=C(C(=O)OCC(C)C)C1c1ccccc1[N+](=O)[O-] (stereo not drawn)
inactive: [3] | [8] | [9] | [10]

CS(=O)(=O)c1ccc(-n2nc(C(F)(F)F)cc2-c2ccc(F)cc2)cc1
inactive: [3] | [4] | [7] | [5]

COC(=O)Nc1nc2ccc(C(=O)C3CC3)cc2[nH]1
inactive: [3]
active: [8] 1.33 µM | [9] 1.06 µM | [10] 841 nM | [11] 1.06 µM | [12] 1.06 µM | [13] 2.19 µM | [14] 596 nM

CN(C)CCC(c1ccc(Cl)cc1)c1ccccn1 (stereo not drawn)
inactive: [3] | [6]

CC(C)c1cccc(C(C)C)c1N1C(=O)c2ccc(O)cc2C1=O
inactive: [3] | [4] | [7] | [5]

CC(C)(NS(=O)(=O)c1ccc(Oc2ccc(F)cc2)cc1)C(=O)NO
inactive: [3] | [4] | [7] | [5]

COc1ccc(-c2cc(=O)c3c(O)c(OC)c(OC)cc3o2)cc1O
inactive: [3] | [4] | [5]
